Measured values reported in PubChem BioAssay (NCI).
Compounds without any hit were thinned out: in the full panel of roughly 83,000, 20% have a hit.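 Cells were grown in 96-well plates and exposed to the test compound at a single concentration for 48 hours; results are reported as percent growth, with values below 10 considered active.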 Calls of active or inactive are those of the source.

Tested on: MOLT-4 leukemia
Experiment: NCI-60 one-dose screen, 48 h (100 = growth as untreated, 0 = no growth, -100 = all killed)
Conditions: 10 µM unless noted
Method: Growth inhibition of the MOLT-4 human tumor cell line is measured as a screen for anti-cancer activity. Cells are grown in 96 well plates and exposed to the test compound for 48 hours. Compounds are tested at a single concentration, which is 10^-5 M for most compounds. The reported endpoint is percent growth (GI% or GIPRCNT), where numbers from 0 - 100% represent growth inhibition, and numbers from -100% - 0 represent cell death. For example, a value of 40 represents 60% growth inhibition. A value of 0 means no net growth occurred over the course of the experiment. A value of -40 indicates 40% of cells at the beginning of the experiment died by the end of the experiment. A value of -100 means all cells are dead at the end of the experiment.
NCI-60 Human Tumor Cell Lines Screen was performed using the standard one-dose NCI protocol, which is described in more detail at https://dtp.cancer.gov/discovery_development/nci-60/default.htm.
Compounds with GIPRCNT values below 10 were considered active. Activity score was based on GIPRCNT using the following formula: […]
Score is 0 for GIPRCNT values of 100 or above, 50 for GIPRCNT values of 0, and 100 for GIPRCNT values of -100.

Question: How did the growth turn out when `COc1ccc(NC(=O)c2ccccc2-c2ccccc2)c(C(N)=O)c1` was run?
Answer: 20% (inactive)

Question: How did the growth turn out when `Oc1ccc(/C=N/Nc2nc3ccccc3s2)c(O)c1` was run?
Answer: 18.8% (inactive)

Question: Which growth does the source give for `O=C(Nc1nc(-c2ccc(Cl)cc2)cs1)c1cc(-c2ccc(Br)cc2)nc2ccc(Cl)cc12` here?
Answer: 18.5% (inactive)

Question: How did the growth turn out when `COc1ccc(/C=C2\CCc3ccccc3C2=O)cc1` was run?
Answer: 73.9% (inactive)

Question: Which growth does the source give for `CCN(CC)CCNCC(=O)Oc1ccc(/C=C/C(=O)CC(=O)/C=C/c2ccc(OC(=O)CNCCN(CC)CC)c(OC)c2)cc1OC` here?
Answer: 0.439% (active)

Question: `Oc1ccccc1/C=N/N1CCCCCC1` was tested. Which growth did it give?
Answer: 95.1% (inactive)

Question: With `O=C(Nc1cccc(Cl)c1)Nc1cccc(Cl)c1` as the molecule, how does the growth read?
Answer: 51.6% (inactive)

Question: For `Cc1cnc2nc(-c3ccc(N(C)C)cc3)cn2c1`, which growth is on record?
Answer: 91.9% (inactive)

Question: Which growth does the source give for `O=C1Nc2ccc(C(=O)O)c(O)c2C1=O` here?
Answer: 110% (inactive)

Question: `O=C1C=CC(=O)N1c1ccccc1N1C(=O)C=CC1=O` was tested. Which growth did it give?
Answer: 99.2% (inactive)

Question: Which growth does the source give for `O=C1C(=O)c2c(nc3ccc(Cl)cn23)-c2ccccc21` here?
Answer: -94.5% (active)

Question: For `COc1ccc2c(c1)[n+](=O)c(/C=C/C(=O)c1cc(OC)c(OC)c(OC)c1)c(C)n2[O-]`, which growth is on record?
Answer: 0.943% (active)

Question: For `OC(c1ccccc1)C(NCc1ccccc1)c1ccccc1` (stereo not given), which growth is on record?
Answer: 100% (inactive)

Question: Which growth does the source give for `Cc1cccc2nnc(-c3ccccc3)n12` here?
Answer: 93.2% (inactive)

Question: How did the growth turn out when `Nc1nc(Nc2ccccc2SSc2ccccc2Nc2nc(N)nc(-c3cccc(Cl)c3)n2)nc(-c2cccc(Cl)c2)n1` was run?
Answer: 80.4% (inactive)

Question: With `FCc1ncc(-c2ccc(C(F)(F)F)cc2)c(NC2CCCCCC2)n1` as the molecule, how does the growth read?
Answer: -20.3% [100 µM] (active)

Question: For `COc1ccc(Oc2ccccc2NC(=O)CNC(=O)c2cccc3ccccc23)cc1`, which growth is on record?
Answer: 17.1% [5 µM] (inactive)

Question: `COc1ccc(-c2cnc(SCC(=O)Nc3ccc(-c4nc5ccccc5s4)cc3)n2-c2ccc(OC)cc2)cc1` was tested. Which growth did it give?
Answer: 105% (inactive)

Question: With `COc1ccc(C(=O)/C=C/c2ccc(C)cc2)cc1OC` as the molecule, how does the growth read?
Answer: 52.1% (inactive)

Question: `CC[C@@H](C)/C=C(C)/C=C/C(O)=C1\C(=O)N[C@@H](Cc2ccc(OC(=O)[C@@](OC)(c3ccccc3)C(F)(F)F)cc2)C1=O` was tested. Which growth did it give?
Answer: 41.6% (inactive)

Question: `N#Cc1c(-c2ccccc2)cc(-c2ccccc2)n(CC(=O)O)c1=O` was tested. Which growth did it give?
Answer: 63.8% (inactive)

Question: `COc1cc(OC)c2c(c1Cl)O[C@]1(C2=O)C(OCc2ccccc2)=CC(=O)C[C@H]1C` was tested. Which growth did it give?
Answer: 14.1% (inactive)

Question: With `Cc1ccc(C(NC(=O)c2ccccc2)c2ccc3cccnc3c2O)cc1` (stereo not given) as the molecule, how does the growth read?
Answer: 8.31% (active)

Question: How did the growth turn out when `C=C1CCC2C(C)(COC(=O)CC)C(OC(=O)CC)CCC2(C)C1C/C=C1/C(=O)OCC1OC(=O)CC` (stereo not given) was run?
Answer: -11% (active)

Question: Which growth does the source give for `COc1cnc2c(c1)C(=O)c1c-2n(CCCN2CCNCC2)c(=O)c2cc(F)ccc12` here?
Answer: -16.2% (active)

Question: With `O=c1sc2ncnc3ncn1c32` as the molecule, how does the growth read?
Answer: 35.9% (inactive)

Question: Which growth does the source give for `O=Cc1ncc(-c2ccc(C(F)(F)F)cc2)c(NC2CCCCCC2)n1` here?
Answer: -60% [100 µM] (active)

Question: How did the growth turn out when `O=C1NCCc2c1noc2-c1ccccc1` was run?
Answer: 97.5% (inactive)

Question: `CNc1nc(NC2CCCC2)nc(Sc2ccc(OC)cc2)n1` was tested. Which growth did it give?
Answer: -5.92% [100 µM] (active)

Question: For `COc1ccc(N2CCN(CC(=O)N3CCN(c4nnc(-c5ccc(Cl)cc5)c(-c5ccc(Cl)cc5)n4)CC3)CC2)cc1`, which growth is on record?
Answer: -21.2% (active)

Question: Which growth does the source give for `CC(=O)c1nn(-c2ccccc2)c(=Nc2ccccc2)cc1C` here?
Answer: 94.3% (inactive)

Question: Which growth does the source give for `CC(C)N(Cc1ccccc1)c1c(S)ssc1=S` here?
Answer: 0.0865% (active)

Question: Which growth does the source give for `Cn1cnc([N+](=O)[O-])c1Sc1nc(N)nc2nc[nH]c12` here?
Answer: 11.3% (inactive)

Question: `COc1cc(C2=NN(C=O)C(c3cccc(Nc4ccnc5cc(Cl)ccc45)c3)C2)cc(OC)c1OC` (stereo not given) was tested. Which growth did it give?
Answer: 27.9% (inactive)

Question: `CSc1nc(Nc2ccc(S(=O)(=O)Nc3ccon3)cc2)c(C#N)c(-c2ccc(Cl)cc2)n1` was tested. Which growth did it give?
Answer: -20.8% (active)

Question: Which growth does the source give for `CCCCN=C(N)c1ccc(OCCSCCOc2ccc(C(N)=NCCCC)cc2)cc1` here?
Answer: 67.8% (inactive)

Question: How did the growth turn out when `Nc1ncnc2c1CN(Cc1ccccc1)CC2` was run?
Answer: 102% (inactive)

Question: With `[N-]=[N+]=NCc1ncc(-c2ccc(C(F)(F)F)cc2)c(NC2CCCCCC2)n1` as the molecule, how does the growth read?
Answer: 54.7% [50 µM] (inactive)

Question: How did the growth turn out when `CC(NC(N)=S)c1ccccc1` (stereo not given) was run?
Answer: 98.8% (inactive)

Question: `NC(=N\N=C/Cc1ccccc1)/C(N)=N\N=C\Cc1ccccc1` was tested. Which growth did it give?
Answer: 100% (inactive)
